Values without a mark were called inactive. For some of these results: Entries with a potency or affinity are not part of this list. The source made the active and inactive calls. Unless noted, no rule for the calls is given here.
How the values were obtained:
[1] = antimalarial activity against Dd2 strain (AID 2302;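 active = growth inhibition above 50% at the single 2 µM test dose, taken to imply half-maximal potency below 2 µM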;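 also: 0% = DMSO untreated growth and 100% = chloroquine plus artemisinin killed control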); settings: P. falciparum Dd2 in RBCs, LDH growth readout, 72 h; at 2 µM; active compounds read high
[2] = human hepatoma cell viability loss – ATP luminescence, cytotoxicity control for P. falciparum antimalarial project, primary screen (AID 2303;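 active = inhibition above 50%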;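 also: 0% = DMSO wells and 100% = digitonin-killed cells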); settings: HepG2 viability, 24-48 h, at 10 µM, active compounds read high
[3] = target: L-lactate dehydrogenase (Plasmodium falciparum (isolate CDC / Honduras)) (UniProt Q27743); test: PfLDH activity inhibition – cell lysate, 3D7 strain, counter-screen for P. falciparum growth inhibition project (AID 2304);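 also: 0% = vehicle and 100% = reference inhibitor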; settings: P. falciparum 3D7 crude extract, LDH APAD/NBT absorbance; at 2 µM; active compounds read high
Chain of L-lactate dehydrogenase (Plasmodium falciparum (isolate CDC / Honduras)) (Q27743 whole entry, looked up): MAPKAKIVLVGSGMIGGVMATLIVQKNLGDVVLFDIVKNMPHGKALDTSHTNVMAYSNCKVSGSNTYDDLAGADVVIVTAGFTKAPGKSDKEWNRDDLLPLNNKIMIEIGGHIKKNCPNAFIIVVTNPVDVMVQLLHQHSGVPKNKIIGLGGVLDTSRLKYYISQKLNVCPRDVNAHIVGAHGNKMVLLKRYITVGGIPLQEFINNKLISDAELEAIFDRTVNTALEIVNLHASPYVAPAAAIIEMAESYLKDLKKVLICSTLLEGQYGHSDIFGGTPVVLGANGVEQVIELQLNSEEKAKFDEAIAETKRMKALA

[4] = inhibition of 3D7 malaria parasite growth – strain 3D7 (AID 2306);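 also: 0% = DMSO wells and 100% = chloroquine plus artemisinin control wells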; settings: P. falciparum 3D7 erythrocytic growth, LDH absorbance, 72 h; at 2 µM; active compounds read high
[5] = target: Calcium-dependent protein kinase 1 (Plasmodium falciparum (isolate 3D7)) (UniProt P62344); test: PfCDPK1 kinase inhibitors, biochemical, TCAMS library (AID 1159585; cut-off not given, nearly all actives have IC50 up to about 0.98 µM;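 also: inhibitors leave more ATP so luminescence rises with inhibition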); settings: recombinant PfCDPK1, Kinase-Glo ATP depletion luminescence
Chain of Calcium-dependent protein kinase 1 (Plasmodium falciparum (isolate 3D7)) (P62344 whole entry, looked up): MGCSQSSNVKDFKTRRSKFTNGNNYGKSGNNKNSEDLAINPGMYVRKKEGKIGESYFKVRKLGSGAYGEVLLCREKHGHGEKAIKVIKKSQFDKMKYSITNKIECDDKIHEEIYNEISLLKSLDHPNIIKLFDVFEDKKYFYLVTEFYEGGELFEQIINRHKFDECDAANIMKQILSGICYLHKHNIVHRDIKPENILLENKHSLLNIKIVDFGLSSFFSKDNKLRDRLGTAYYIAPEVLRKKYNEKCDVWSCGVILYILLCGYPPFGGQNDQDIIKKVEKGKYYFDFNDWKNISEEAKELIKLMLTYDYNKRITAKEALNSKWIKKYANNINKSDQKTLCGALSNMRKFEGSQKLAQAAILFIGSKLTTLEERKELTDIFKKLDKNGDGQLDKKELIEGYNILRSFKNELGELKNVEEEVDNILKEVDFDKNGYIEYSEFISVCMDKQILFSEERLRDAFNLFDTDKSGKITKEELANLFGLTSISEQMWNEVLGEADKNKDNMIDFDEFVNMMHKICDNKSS

[6] = target: Plasmodium falciparum protein kinase 6 (PK6, PF3D7_1337100) (UniProt Q8IDW1); test: PfPK6 kinase inhibitors, biochemical, TCAMS library (AID 1159586); settings: recombinant PfPK6, Kinase-Glo ATP depletion luminescence
Chain of Plasmodium falciparum protein kinase 6 (PK6, PF3D7_1337100) (Q8IDW1 1-305): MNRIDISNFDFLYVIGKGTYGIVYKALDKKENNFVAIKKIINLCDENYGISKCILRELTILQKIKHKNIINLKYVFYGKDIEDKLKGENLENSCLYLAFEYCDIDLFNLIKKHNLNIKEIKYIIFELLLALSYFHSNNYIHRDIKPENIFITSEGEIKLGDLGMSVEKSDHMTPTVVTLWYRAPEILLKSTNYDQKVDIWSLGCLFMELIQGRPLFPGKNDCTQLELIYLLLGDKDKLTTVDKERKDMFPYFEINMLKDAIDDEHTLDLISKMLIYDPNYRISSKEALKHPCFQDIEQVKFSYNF

[7] = target: Protein kinase 7 (PK7), Plasmodium falciparum 3D7 (PF3D7_0213400) (UniProt Q7YTF7); test: inhibition of Plasmodium PK7 catalytic activity – biochemical, TCAMS antimalarial set, Kinase-Glo luminescence (AID 1159587); settings: recombinant PfPK7, Kinase-Glo ATP depletion luminescence
Chain of Protein kinase 7 (PK7), Plasmodium falciparum 3D7 (PF3D7_0213400) (Q7YTF7 1-343): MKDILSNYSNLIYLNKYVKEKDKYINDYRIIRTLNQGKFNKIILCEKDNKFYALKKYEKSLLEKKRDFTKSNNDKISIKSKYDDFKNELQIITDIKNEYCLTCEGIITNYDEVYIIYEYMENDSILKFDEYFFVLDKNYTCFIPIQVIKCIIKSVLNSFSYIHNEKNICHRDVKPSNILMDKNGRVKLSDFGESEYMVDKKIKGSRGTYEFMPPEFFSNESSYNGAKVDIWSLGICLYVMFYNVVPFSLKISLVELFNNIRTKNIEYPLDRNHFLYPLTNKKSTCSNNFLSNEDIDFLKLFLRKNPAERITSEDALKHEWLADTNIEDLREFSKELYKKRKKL

[8] = target: Calcium-dependent protein kinase 4 (Plasmodium falciparum (isolate 3D7)) (UniProt Q8IBS5); test: PfCDPK4 kinase inhibitors, biochemical, TCAMS library (AID 1159588; cut-off not given, nearly all actives have IC50 up to about 0.91 µM); settings: recombinant PfCDPK4, Kinase-Glo ATP depletion luminescence
Chain of Calcium-dependent protein kinase 4 (Plasmodium falciparum (isolate 3D7)) (Q8IBS5 whole entry, looked up): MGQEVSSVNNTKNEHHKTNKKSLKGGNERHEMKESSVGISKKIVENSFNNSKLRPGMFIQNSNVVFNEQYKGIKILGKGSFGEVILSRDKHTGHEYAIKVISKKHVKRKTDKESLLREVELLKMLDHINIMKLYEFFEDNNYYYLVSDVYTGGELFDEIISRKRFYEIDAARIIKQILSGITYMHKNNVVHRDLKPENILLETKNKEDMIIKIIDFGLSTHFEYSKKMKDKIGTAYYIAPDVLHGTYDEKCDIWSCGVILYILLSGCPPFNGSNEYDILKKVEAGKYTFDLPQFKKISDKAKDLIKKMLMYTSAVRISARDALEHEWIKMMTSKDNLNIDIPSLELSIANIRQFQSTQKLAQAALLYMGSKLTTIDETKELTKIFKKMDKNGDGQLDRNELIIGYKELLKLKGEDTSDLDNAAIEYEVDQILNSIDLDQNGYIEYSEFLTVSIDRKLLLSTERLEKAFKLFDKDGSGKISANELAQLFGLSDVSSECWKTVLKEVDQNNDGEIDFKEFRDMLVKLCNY

SMILES | growth inhibition [1] | inhibition [2] | inhibition [3] [%] | growth inhibition [4] | outcome [5] | outcome [6] | outcome [7] | outcome [8]
Cn1cnc2c(Nc3ccncc3)nc(-c3ccc(OC(F)(F)F)cc3)nc21 | 65% (active) | 28% | -1 | 102% (active) | inactive | inactive | inactive | inactive
CCOc1ccccc1C(=O)N1CCc2cc3nccc(N4CCN5CCC[C@H]5C4)c3cc21 | 58% (active) | 4% | -8 | 100% (active) | inactive | inactive | inactive | inactive
Cc1ccc(N2C(=O)C3C(C2=O)[C@]2(c4ccccc4)C(=O)[C@@]3(c3ccccc3)C(c3ccccc3)=C2c2ccccc2)c(C)c1 (stereo partly drawn) | 96% (active) | 3% | 6 | 96% (active) | inactive | inactive | inactive | inactive
Cc1cc(N[C@@H](CC(C)C)C(=O)NC2CCCC2)nc(NCC2CCCCC2)n1 | 88% (active) | 8% | 0 | 101% (active) | inactive | inactive | inactive | inactive
CC(C)n1ncc2c(C(=O)N3CCCc4ccccc43)cc(-c3ccccc3)nc21 | 82% (active) | 5% | 2 | 100% (active) | inactive | inactive | inactive | inactive
CNS(=O)(=O)c1ccc(NC(=O)c2cc(-c3cccnc3)nc3ccc(Br)cc23)cc1 | 55% (active) | 9% | 5 | 101% (active) | inactive | inactive | inactive | inactive
COc1ccc2c(NN=Cc3ccccc3[N+](=O)[O-])cc(C)nc2c1 | 100% (active) | 14% | -4 | 101% (active) | inactive | inactive | inactive | inactive
Cc1cc(N[C@@H](CC(C)C)C(=O)NCCOc2ccccc2)nc(NCCc2ccccc2)n1 | 29% | 13% | -1 | 94% (active) | inactive | inactive | inactive | inactive
CCCCN(CCCC)CCCCNc1c2ccc(Cl)cc2nc2ccc(OC)cc12 | 96% (active) | 68% (active) | 2 | 101% (active) | inactive | inactive | inactive | inactive
Nc1nc(N)c2c(n1)CCC(c1ccccc1)C2 (stereo not drawn) | -1% | 55% (active) | 1 | 93% (active) | inactive | inactive | inactive | inactive
O=C(Nc1ccc(-c2ccc(-c3nc4ccccc4[nH]3)s2)cc1)Nc1ccc(F)c(F)c1F | 97% (active) | 57% (active) | 5 | 99% (active) | inactive | inactive | inactive | inactive
CCn1c(=O)c(C(=O)Nc2cc(Cl)c(OC)cc2OC)nc2ccccc21 | 84% (active) | 19% | 6 | 86% (active) | inactive | inactive | inactive | inactive
OCC1CCN(Cc2ccc(-c3ccc(-c4nc5ccc(F)cc5[nH]4)cc3)cc2)CC1 | 95% (active) | 17% | -1 | 100% (active) | inactive | inactive | inactive | inactive
COCCNCc1cccc(C#Cc2cc3ncnc(Nc4ccc(OCc5cccc(F)c5)c(Cl)c4)c3s2)n1 | 52% (active) | 35% | -4 | 99% (active) | inactive | inactive | inactive | inactive
O=C(Nc1ccc(-c2ccccc2)cc1)Nc1cccc(OCCN2CCCC2)c1 | 14% | 11% | -2 | 94% (active) | inactive | inactive | inactive | inactive
Cc1cc(N[C@@H](Cc2ccccc2)C(=O)NCCOc2ccccc2)nc(NCCc2ccccc2)n1 | 68% (active) | 12% | -1 | 101% (active) | inactive | inactive | inactive | inactive
CCN(CC)C(=O)c1cnc(-c2ccccc2)nc1Oc1cccc(Cl)c1 | 40% | -7% | -3 | 92% (active) | inactive | inactive | inactive | inactive
O=C1c2ccccc2CN1CCCN1CCC(Oc2ccc(F)cc2)CC1 | 1% | 14% | 3 | 97% (active) | inactive | inactive | inactive | inactive
Cc1cnccc1/C=C/c1cccc(OCCN2CCc3ccc(S(C)(=O)=O)cc3CC2)c1 | 80% (active) | 9% | -4 | 93% (active) | inactive | inactive | inactive | inactive
NC(N)=NC(=O)Nc1cc(Cl)c(F)c(Cl)c1 | 64% (active) | 22% | -4 | 100% (active) | inactive | inactive | inactive | inactive
COc1ccc2nccc([C@@H](O)CN3CCC(NCc4cc5sccc5nc4C(F)(F)F)CC3)c2c1 | 67% (active) | 22% | 4 | 89% (active) | inactive | inactive | inactive | inactive

SMILES | growth inhibition [1] | inhibition [2] | inhibition [3] [%] | growth inhibition [4] | outcome [5] | outcome [6] | outcome [7] | outcome [8]
CN1CCN(CCNc2c3ccccc3nc3c2ccc2ccccc23)CC1 | 66% (active) | 76% (active) | -6 | 101% (active) | inactive | inactive | inactive | inactive
COC(=O)Cn1c(C2CCN(CC3CCN(C(=O)/C=C/c4ccc(Cl)c(Cl)c4)CC3)CC2)nc2ccccc21 | 2% | 19% | -1 | 86% (active) | inactive | inactive | inactive | inactive
COc1ccc(N2CCN(CCCCNC(=O)c3ccc(NC(=O)c4cccc(Cl)c4)cc3)CC2)c(OC)c1 | 33% | 18% | 0 | 101% (active) | inactive | inactive | inactive | inactive
Nc1nc(N)c2c(ccc3c2ccn3Cc2ccccn2)n1 | 94% (active) | 66% (active) | -1 | 90% (active) | inactive | inactive | inactive | inactive
COc1ccc2nccc([C@@H](O)CN3CCC(NCc4cc5ccccc5[nH]4)CC3)c2n1 | 55% (active) | 17% | 3 | 101% (active) | inactive | inactive | inactive | inactive
Cc1ccc(CN2CCCN(Cc3cccc(C(=O)Nc4ccc(C(C)(C)C)cc4)c3)CC2)s1 | 4% | 31% | -5 | 85% (active) | inactive | inactive | inactive | inactive
O=C(NCc1cccs1)[C@H](Cc1ccccc1)Nc1ccnc(NCCc2ccccc2)n1 | 59% (active) | -1% | -2 | 85% (active) | inactive | inactive | inactive | inactive
CN1CCN(c2ccnc3ccc(NC(=O)Cc4ccc5ccccc5c4)cc23)CC1 | 89% (active) | 6% | -2 | 100% (active) | inactive | inactive | inactive | inactive
COc1cc([N+](=O)[O-])ccc1NC(=O)c1cc(Cl)ccc1O | 100% (active) | 92% (active) | 6 | 87% (active) | inactive | inactive | inactive | inactive
COc1ccc2nccc([C@@H](O)CN3CCC(NCC(O)Cc4ccccc4)CC3)c2c1 (stereo partly drawn) | 6% | 5% | -3 | 98% (active) | inactive | inactive | inactive | inactive
c1ccc2c(c1)CN(CC1CC1)CC1(CCN(Cc3c[nH]c4cnccc34)CC1)O2 | 14% | 30% | -1 | 101% (active) | inactive | inactive | inactive | inactive
CCCCCCOc1ccc(N2C(N)=NC(N)=NC2(C)C)cc1 | 0% | 5% | 7 | 98% (active) | inactive | inactive | inactive | inactive
CN(C)Cc1ccc2cc(NC(=O)c3ccc(-c4ccc(Cl)cc4)cc3)ccc2n1 | 30% | 60% (active) | -1 | 86% (active) | inactive | inactive | inactive | inactive
COc1ccccc1Oc1c(N(C)S(=O)(=O)c2ccc(C(C)C)cc2)nc(C(F)(F)F)nc1N(C)S(=O)(=O)c1ccc(C(C)C)cc1 | 98% (active) | 4% | -6 | 94% (active) | inactive | inactive | inactive | inactive
CCNc1cc(C(=O)N[C@@H](Cc2ccccc2)[C@H](O)CNC2(CCC(C)C)CC2)cc(N2CCCCS2(=O)=O)c1 | 52% (active) | 6% | 2 | 90% (active) | inactive | inactive | inactive | inactive
O=C(Cc1cnc[nH]1)Nc1cccc(-c2ccc(-c3nc4ccc(F)cc4[nH]3)s2)c1 | 94% (active) | 4% | -12 | 101% (active) | inactive | inactive | inactive | inactive
CC(C)[C@H](NCC(=O)c1ccccc1)C(=O)O | 0% | 6% | -3 | 99% (active) | inactive | inactive | inactive | inactive
CN(C)CCNc1ncnc2c1[nH]c1ccc(Cl)cc12 | 8% | 7% | 4 | 100% (active) | inactive | inactive | inactive | inactive
CCN(CC)CCN(Cc1ccc(-c2ccc(C(F)(F)F)cc2)cc1)C(=O)Cn1c(CCc2cccc(F)c2F)nc(=O)c2ccc(F)cc21 | 41% | 14% | 3 | 98% (active) | inactive | inactive | inactive | inactive
CC(C)(Oc1ccc(Cl)cc1)C(=O)NCCC1CCN(CCCCCNC(=O)/C=C/c2ccc(Cl)c(Cl)c2)CC1 | 37% | 73% (active) | -1 | 87% (active) | inactive | inactive | inactive | inactive
